Our source for the growth inhibition values is PubChem BioAssay (NCI).

Test [1] in a line: NCI Yeast Anticancer Drug Screen. Data for the mec2-1 strain (AID 157). Particulars: S. cerevisiae mec2-1 strain, stronger effect = higher value. A digest of the protocol:
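Using mec2-1 yeast: add compound, measure growth, express inhibition versus vehicle-treated cultures.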

A short description of test [2]: NCI Yeast Anticancer Drug Screen. Data for the sgs1 mgt1 strain (AID 161).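 Also: 0% = growth of cultures given vehicle only.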 As to conditions: S. cerevisiae sgs1 mgt1 strain, stronger effect = higher value. A digest of the protocol: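 Percent growth inhibition was derived by comparing compound-exposed mutant yeast with vehicle-exposed cultures. The strain carries alterations in DNA damage repair.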
A short description of test [3]: NCI Yeast Anticancer Drug Screen. Data for the cln2 rad14 strain (AID 165).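 Also: 0% = growth equal to vehicle treated cultures.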 Particulars: S. cerevisiae cln2 rad14 strain, stronger effect = higher value. The method, boiled down:
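Yeast strain cln2 rad14, bearing defects in cell cycle control and DNA repair, serves as the test system; values reflect growth inhibition compared with vehicle.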

Test [4] is described as follows: NCI Yeast Anticancer Drug Screen. Data for the bub3 strain (AID 167). Particulars: S. cerevisiae bub3 mutant strain, stronger effect = higher value. The method, boiled down: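 Whole-cell yeast assay. The mutant strain was incubated with compounds, and growth inhibition was determined by comparison with vehicle-treated cells.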
Test [5] can be described thus: NCI Yeast Anticancer Drug Screen. Data for the mlh1 rad18 strain (AID 175). Particulars: S. cerevisiae mlh1 rad18 strain growth inhibition, stronger effect = higher value. A digest of the protocol: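 Steps: expose repair-defective yeast to compound; measure growth; express inhibition against vehicle-treated controls.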
The nature of test [6]: NCI Yeast Anticancer Drug Screen. Data for the rad50 strain (AID 155).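 Also: 0% = growth of vehicle-only cultures of the same strain.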 As to conditions: S. cerevisiae rad50 strain growth inhibition; at 50.0 µM; stronger effect = higher value. A digest of the protocol:
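Growth of the mutant yeast was measured after compound exposure and referenced to vehicle-treated cultures.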

[7] abbreviates: at 5.0 µM (retest, dose inferred, filed as 0.5).
Where [8] appears, read: at 50.0 µM (retest, dose inferred, filed as 5.0).

Values joined by “and” are separate entries in the source; they are usually repeats but may differ in a detail not shown here. Equal entries are not always repeated. About 79,000 compounds went through this panel and 15% of them were active in at least one assay; those are over-represented in the sample as a whole. A number with no mark means an inactive call. Active and inactive are the calls of the source. Rule as the data show it: active = growth inhibition above about 70%; inactive = the rest.

On to `O=C(c1ccc(O)c(Br)c1)c1ccc(O)c(Br)c1`, for which the growth inhibition in test [1] (setting [7]) was 76% (active); in test [1] (setting [8]) it was 99% (active); in test [1] (at 50.0 µM), 76% (active); in test [2] (setting [7]) it was 44%; in test [2] (setting [8]), 99% (active); in test [2] (at 50.0 µM), 64.4%. In addition, the growth inhibition in test [3] (setting [7]) is 83% (active); in test [3] (setting [8]) it was 99% (active); in test [3] (at 50.0 µM) it was 43.5%; in test [4] (setting [7]), 83% (active); in test [4] (setting [8]) it was 99% (active); in test [4] (at 50.0 µM) it was 82.7% (active). For the same compound, the growth inhibition is 76% (active) in test [5] (setting [7]), 99% (active) in test [5] (setting [8]) and 88% (active) in test [5] (at 50.0 µM).
For `Oc1ccc[n+](Cc2ccccc2)c1`, the growth inhibition in test [6] was -7.85% and -26.4%; in test [1] (at 50.0 µM) it was -24.1% and -43.9%; in test [2] (at 50.0 µM), -47.3% and -12.4%; in test [4] (at 50.0 µM), -49.5% and -22.8%; in test [5] (at 50.0 µM), -21.8% and -11.4%.
With `CCCCC(CC)CNC(=O)CI` (stereo not drawn), the growth inhibition in test [1] (setting [7]) is -2%; in test [1] (setting [8]), 22%; in test [2] (setting [7]) it was 6%; in test [2] (setting [8]) it was 73% (active); in test [3] (setting [7]) it was 9%; in test [3] (setting [8]) it was 6%. The growth inhibition in test [4] (setting [7]) is 9%; in test [4] (setting [8]), 76% (active); in test [5] (setting [7]), -13%; in test [5] (setting [8]) it was 51%.
In the case of `CCSc1nc2ccccc2o1`, the growth inhibition was 0% in test [1] (setting [7]); -1% in test [1] (setting [8]); 39.6% in test [1] (at 50.0 µM); 6% in test [2] (setting [7]); 2% in test [2] (setting [8]); 9.4% in test [2] (at 50.0 µM). Moreover, the growth inhibition was 6% in test [3] (setting [7]); -2% in test [3] (setting [8]); 30.6% in test [3] (at 50.0 µM); 3% in test [4] (setting [7]); -2% in test [4] (setting [8]); 42.6% in test [4] (at 50.0 µM). Besides, the growth inhibition in test [5] (setting [7]) is 3%; in test [5] (setting [8]) it was -3%; in test [5] (at 50.0 µM) it was -15.7%.
Regarding `Cc1cc(C#N)c(=S)n(C2OC(CO)C(O)C(O)C2O)c1C` (stereo not drawn), the growth inhibition was 7.4% and 11.9% in test [6]; 9.25% and 8.65% in test [1] (at 50.0 µM); 14.2% and 15.2% in test [2] (at 50.0 µM); 7.25% and -0.4% in test [3] (at 50.0 µM); 7.8% and 7.75% in test [4] (at 50.0 µM); 24.6% and 22.6% in test [5] (at 50.0 µM).
`CCOc1ccc(C=O)cc1OC`: the growth inhibition was -53.1% and -10.4% in test [1] (at 50.0 µM); -52.6% and 0.25% in test [2] (at 50.0 µM); -6.4% and 4.25% in test [3] (at 50.0 µM); -26.9% and -0.4% in test [4] (at 50.0 µM); -11.4% and 0.1% in test [5] (at 50.0 µM).
For the compound `CCCCCCCCCCCCCCCCSC(=NCC)NCC`, the growth inhibition was 67% in test [1] (setting [7]); 99% (active) in test [1] (setting [8]); 99.7% (active) in test [1] (at 50.0 µM); 98% (active) in test [2] (setting [7]); 100% (active) in test [2] (setting [8]); 99.6% (active) in test [2] (at 50.0 µM). The growth inhibition in test [4] (setting [7]) is 81% (active); in test [4] (setting [8]) it was 99% (active); in test [4] (at 50.0 µM), 99.5% (active); in test [5] (setting [7]), 98% (active); in test [5] (setting [8]), 99% (active); in test [5] (at 50.0 µM), 99.3% (active).
As to `Cc1ccc(S(=O)(=O)NN=C2C(C)(C)CC2(C)C)cc1`, the growth inhibition in test [1] (at 50.0 µM) was 1.15% and -11.8%; in test [2] (at 50.0 µM), 8.55% and 6.6%; in test [3] (at 50.0 µM) it was 13.9% and -23.5%; in test [4] (at 50.0 µM), 6.15% and -2.85%; in test [5] (at 50.0 µM) it was -24.8% and 3.65%.
`Oc1ccc(Cc2cccc(Cl)c2)c(O)c1`: the growth inhibition is -7% in test [1] (setting [7]); 96% (active) in test [1] (setting [8]); -4% in test [2] (setting [7]); 97% (active) in test [2] (setting [8]); 4% in test [3] (setting [7]); 98% (active) in test [3] (setting [8]). Also, the growth inhibition in test [4] (setting [7]) is 0%; in test [4] (setting [8]), 92% (active); in test [5] (setting [7]), -3%; in test [5] (setting [8]), 90% (active).
